Bioassay records as filed in PubChem.
This is a sample that favours compounds with a hit; in the whole collection about 10% have one here.
KinaseGlo FLuc: blocks Kinase-Glo luciferase, a counter-screen artifact; Q27757; Kinase-Glo luciferase, ATP luminescence, 8 min; Potency, µM (series often up to 38.3 µM), usual class: inhibitors; 200,000 tested, 0.28% active; AID 1379; active = well fitted inhibition curve with a large enough effect; inconclusive = small, poorly fitted or top-dose-only effect; note: nearly all actives have a fitted effect of over 60% in size
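Substrate mix (final 50 mM imidazole pH 7.2, 50 mM KCl, 7 mM MgCl2, 10 uM ATP, 0.01% Tween 20, 0.05% BSA) plus pin-tool compound, then Kinase-Glo detection mix; 8 min ambient, luminescence read.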
ALDH1A1 block: blocks purified human ALDH1A1 activity. Potency, µM (series often up to 75.3 µM), hits mostly inhibitors. 220,000 tested, 7.3% active. Purified ALDH1A1, NADH fluorescence, propionaldehyde substrate. P00352
HPGD inh: blocks human HPGD enzyme activity | P15428 | purified HPGD, NADH fluorescence kinetic, PGE2 substrate | Potency, µM, hits mostly inhibitors | 150,000 tested, 4.3% active
Target sequence (P15428 whole entry, looked up): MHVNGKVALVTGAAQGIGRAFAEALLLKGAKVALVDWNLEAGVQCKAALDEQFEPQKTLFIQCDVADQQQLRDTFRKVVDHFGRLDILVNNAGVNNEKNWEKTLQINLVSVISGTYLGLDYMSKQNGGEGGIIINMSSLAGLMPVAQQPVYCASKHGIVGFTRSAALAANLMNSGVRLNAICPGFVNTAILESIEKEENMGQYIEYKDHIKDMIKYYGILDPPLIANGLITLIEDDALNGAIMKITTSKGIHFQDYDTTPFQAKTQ
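NADH formation kinetics: reaction with 30 uM PGE2 and 1 mM NAD+ (final), 20 nM enzyme, Tris-HCl pH 8 with Tween 20, after 15 min compound preincubation at room temperature. Fluorescence change, last versus first of five reads.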
Lamin A splicing: changes lamin A minigene splicing in HeLa cells; AID 1487; 200,000 tested, 0.01% active; HeLa LMNA splicing GFP/RFP minigene ratio, 48 h; Potency, µM (top dose mostly 46.1 µM), most hits filed as inhibitors; active = well fitted inhibition curve with a large enough effect in the signal ratio, with a control signal flat, not every such curve was filed as active; inconclusive = small, poorly fitted or top-dose-only effect, or effect the other way, or a change in a side signal; the % refers to the signal ratio
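S3 HeLa stable clones carrying a lamin A-EGFP splicing minigene plus DsRed2 were seeded at 600 cells/well in Opti-MEM with 2% FBS, pin-dosed and incubated 48 h at 37°C. Acumen cytometry (488 nm) gave the GFP/RFP total-intensity ratio.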
IMPase cell inh: IMPase inhibition in cells. P97697. CHO-M1 cells, IP1 accumulation, HTRF TR-FRET ratio. inhibition (IP1 accumulation), % at 46.1 µM. 120,000 tested, under 10 active. AID 901; active = well fitted curve in the direction sought with a large enough effect in the signal ratio, not every such curve was filed as active; inconclusive = small, poorly fitted or top-dose-only effect, or a change in a side signal; inactive = no such curve, though single readings can be large or run the other way; the % refers to the signal ratio;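 note: cells stimulated with carbachol in lithium chloride buffer; higher means more IMPase inhibition seen as more IP1 and lower FRET ratio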
Target sequence (P97697 whole entry, looked up): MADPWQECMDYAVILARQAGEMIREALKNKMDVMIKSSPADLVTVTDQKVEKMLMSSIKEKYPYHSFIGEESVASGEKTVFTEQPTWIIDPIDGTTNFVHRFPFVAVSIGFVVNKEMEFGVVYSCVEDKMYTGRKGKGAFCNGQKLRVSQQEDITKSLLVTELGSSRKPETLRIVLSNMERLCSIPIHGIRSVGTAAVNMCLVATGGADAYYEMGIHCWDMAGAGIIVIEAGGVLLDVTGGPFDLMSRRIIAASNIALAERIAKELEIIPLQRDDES
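Carbachol-driven Gq signalling in CHO-M1 cells (2000/well) generates IP1. Compounds that block IMPase raise IP1 and so reduce the FRET signal from Eu-anti-IP1 and d2-IP1 after a 10 min room-temperature lysis.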
PNC inhibitor: inhibitors of perinucleolar compartment assembly; activity change (PNC), negative = inhibition, % at 10 µM; 140,000 tested, 3.1% active; PC3M PTB-GFP, PNC prevalence imaging, 16 h; hits give low values;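 active = readout at or below -70, meaning at least 70% loss of cells showing the perinucleolar compartment, a nuclear body marking cancer cells; inconclusive = readout between -30 and a set limit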
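Read-out is percentage of cells bearing a perinucleolar compartment, from automated 20x imaging of fixed, Hoechst-stained PC3M PTB-GFP cells. Cells were seeded 4 h, then exposed 16 h to compound (23 nl of library stock) in duplicate plates.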
A number is an active result; – = inactive; ? = inconclusive; · = not tested or not shown; [ ] = another dose, or the depositor's remark. Unless noted, calls come from the whole dose curve; as a rule, active = well fitted inhibition curve with a large enough effect (not every such curve was filed as active); inconclusive = small, poorly fitted or top-dose-only effect, or another doubt; inactive = no such curve, though single readings can be large or run the other way.

SMILES	KinaseGlo FLuc	ALDH1A1 block	HPGD inh	Lamin A splicing	IMPase cell inh	PNC inhibitor
Cn1nc(C(=O)Nc2ccc3c(c2)OCCO3)cc1C(=O)O	11µM	–	·	·	·	·
CCNc1ncc2nc(-c3cc(F)cc(F)c3)c(=O)n(-c3ccccc3)c2n1	–	?	?	·	·	·
CSc1cccc(NS(=O)(=O)c2ccccc2)c1	–	–	25.1µM	–	–	–
O=C(CSc1ccc(F)cc1)Nc1ccccc1Br	–	–	·	·	·	·
OC(CN1CCNCC1)Cn1c2ccc(Br)cc2c2cc(Br)ccc21 (stereo not given)	–	–	–	·	·	·
CCOCCCNC(=O)CCc1ccc(S(=O)(=O)Nc2ccc(C)cc2)cc1	–	–	·	–	·	·
Cc1cc2c(cc(C(=O)OCC(=O)NCc3ccco3)n2C)s1	–	–	14µM	?	–	–
CSCCC(NC(=O)c1ccc(C)o1)C(=O)O (stereo not given)	–	16µM	–	–	–	–
COc1cccc(CN(CC2CCCO2)C(=O)c2cc3ccccc3oc2=O)c1 (stereo not given)	–	16µM	·	–	·	·
COc1ccc(O)c(C(=O)c2cnc3c(c2)c(=O)[nH]c(=O)n3C)c1	–	–	28µM	–	·	–
COc1ccc(OC)c(CNC(=O)c2cc(=O)[nH]c3ccc(S(=O)(=O)N4CCCCC4C)cc23)c1 (stereo not given)	·	·	·	–	·	·
CC1Cc2cc(-c3csc(NC(=O)Cc4cccs4)n3)ccc2N1S(C)(=O)=O (stereo not given)	–	?	–	?	–	-125
CCCCN1C(=O)c2ccc(C(=O)NCCN3C(=O)S/C(=C\c4cccnc4)C3=O)cc2C1=O	–	1.26µM	–	?	·	–
CC(C)(C)c1nc(SCC(=O)Nc2nc3c(s2)CCCC3)c2ccccc2n1	–	–	–	?	–	-95
COC(=O)[C@H]1C[C@@H]1[C@H](NC(=O)c1ccccc1)c1ccccc1	–	8.91µM	–	–	·	–
Cc1cc(C)cc(NC(=O)c2nnn(Cc3cc(C)ccc3C)c2N)c1	–	–	–	–	–	–
COc1ccc(C2C=C(C34CC5CC(CC(C5)C3)C4)NC(=S)N2)cc1 (stereo not given)	–	4µM	–	?	·	–
CC1C/C(=C/c2ccco2)C(=O)/C(=C/c2ccco2)C1 (stereo not given)	–	14.1µM	–	?	·	–
Cc1ccc(NC(=O)CCNS(=O)(=O)c2cccc3nonc23)cc1Cl	–	?	·	–	·	·
Cc1ccsc1C(=O)OCC(=O)N1CCN(C(=O)c2ccco2)CC1	–	–	·	–	·	·
O=C1CCC(=O)N1c1ccc(CSc2nc3ccccc3[nH]2)cc1	–	14µM	–	?	–	–
CCCc1[nH]nc2c1C(c1ccccc1OC)C(C#N)=C(N)O2 (stereo not given)	–	?	–	–	–	–
COc1cc(OC)cc(-c2nc3n(n2)C(c2ccccc2)C(C(N)=O)=C(C)N3)c1 (stereo not given)	·	·	·	·	–	·
FC(F)(F)c1ccccc1C1C2=C(Nc3ncnn31)c1ccccc1CCC2 (stereo not given)	–	?	–	–	–	–
CCOC(=O)c1c(NC(=O)C2c3ccccc3Oc3ccccc32)sc(C)c1CC	·	·	·	·	–	·
SMILES	KinaseGlo FLuc	ALDH1A1 block	HPGD inh	Lamin A splicing	IMPase cell inh	PNC inhibitor
O=C(NCc1ccc2c(c1)OCO2)C1CC(c2cccc(Br)c2)=NO1 (stereo not given)	–	–	–	–	–	–
CCn1c(SCC(=O)NNC(=O)Cc2ccccc2)nnc1-c1ccncc1	–	–	·	·	·	·
Cc1ccc2nc(C(Cl)(Cl)Cl)nc(N/N=C/c3ccncc3)c2c1	·	–	·	·	·	·
CCSc1nc2sc3c(c2c(=O)[nH]1)CCCC3	–	–	–	–	–	–
COc1ccc2nc3sc(C(=O)NCc4cccs4)c(N)c3cc2c1	–	4µM	?	?	?	–
O=C(OCc1cc(=O)n2nc(C3CCCCC3)sc2n1)c1ccccc1Cl	·	·	·	–	·	·
COc1ccc(CNC(=O)CN(Cc2ccccc2)C(=O)c2csnn2)cc1	–	?	–	–	–	?
COc1ccc(C(=O)Nn2c(C)nnc2-n2nc(C)cc2C)cc1OC	–	–	–	–	–	–
Cc1cccc(CSCc2nnc(N)s2)c1	–	?	28.2µM	–	–	–
O=C(/C=C/c1ccccc1)NC(NC(=S)Nc1ccc(Cl)cc1)C(Cl)(Cl)Cl (stereo not given)	–	–	–	?	–	?
CC(C)CCN1C(=O)c2ccc(C(=O)NCC3CCCO3)cc2C1=O (stereo not given)	–	4.5µM	–	–	–	–
CCN(CC)C(NC(=O)Cc1ccccc1)C(Cl)(Cl)Cl (stereo not given)	–	?	14.1µM	–	–	–
CCN(c1cccc(C)c1)S(=O)(=O)c1nnc(NC(=O)C2CCCCC2)s1	·	·	·	–	·	·
CN(C)/N=C/C=C1\CCC/C(=C\c2ccc(F)c(F)c2)C1=O	–	?	·	·	·	·
COC(=O)Nc1ccc(OC)c(OC)c1	–	–	–	–	–	?
CCOC(=O)CN1C(=O)C(O)=C(C(C)=O)C1c1ccc([N+](=O)[O-])cc1 (stereo not given)	–	–	–	–	–	-111
CCCCNC(=O)c1ccc(NC(=O)C2CCCO2)cc1 (stereo not given)	–	–	?	–	–	–
COc1cccc(CNC(=O)C(=O)NCC2CCCO2)c1 (stereo not given)	–	–	–	–	?	–
CC(C)c1ccc2c(c1)[C@H]1OCC[C@H]1[C@@H](c1cccs1)N2	–	–	7.9µM	?	·	-109
CC(C)(C)c1ccc(NS(=O)(=O)c2ccc(N)cc2)cc1	–[7.66 µM]	–[13.5 µM]	–	·	·	·
CCc1ccc2ncc3c(-c4ccc(F)cc4)nn(CC(=O)NCc4ccccc4)c3c2c1	·	·	·	–	·	·
Cc1c(Cl)ccc2c1NC(=O)C21NC(CCC(N)=O)[C@H]2C(=O)N(c3ccc(Cl)cc3)C(=O)[C@H]21 (stereo not given in full)	–	8.91µM	–	–	–	–
CC(C)[C@H](Nc1ccc(S(=O)(=O)N2CCOCC2)cc1[N+](=O)[O-])C(=O)OCC(N)=O	–	18µM	–	–	·	–
COC(=O)c1ccc(C(NC(=O)OCc2ccccc2)/C(F)=C/[C@@H](C)C(=O)NCc2ccc(OC)c(OC)c2)cc1 (stereo not given in full)	–	?	–	–	·	-119
Cn1cccc1CC(=O)N/N=C/c1cccc2ccccc12	–	?	16µM	–	–	–
CCOC(=O)/C=C/C(=O)Nc1cccc([N+](=O)[O-])c1	–	–	1.58µM	?	·	–
